# Experimental data: PubChem BioAssay AID1851 (National Center for Advancing Translational Sciences (NCATS), 2009)
# Hit rate of the full screen: of about 16,000 compounds, about 5,100 (32%) were called active. Not shown: some 25% with an inconclusive outcome. Some of the results follow. Unmarked numbers belong to inactive results. Calls come from the whole dose curve; as a rule, active = well fitted curve in the direction sought with a large enough effect; inconclusive = small, poorly fitted or top-dose-only effect, or effect the other way; inactive = no such curve, though single readings can be large or run the other way.
# Target: Cytochrome P450 3A4 (Homo sapiens) (UniProt P08684)
# Sequence (P08684 whole entry, looked up): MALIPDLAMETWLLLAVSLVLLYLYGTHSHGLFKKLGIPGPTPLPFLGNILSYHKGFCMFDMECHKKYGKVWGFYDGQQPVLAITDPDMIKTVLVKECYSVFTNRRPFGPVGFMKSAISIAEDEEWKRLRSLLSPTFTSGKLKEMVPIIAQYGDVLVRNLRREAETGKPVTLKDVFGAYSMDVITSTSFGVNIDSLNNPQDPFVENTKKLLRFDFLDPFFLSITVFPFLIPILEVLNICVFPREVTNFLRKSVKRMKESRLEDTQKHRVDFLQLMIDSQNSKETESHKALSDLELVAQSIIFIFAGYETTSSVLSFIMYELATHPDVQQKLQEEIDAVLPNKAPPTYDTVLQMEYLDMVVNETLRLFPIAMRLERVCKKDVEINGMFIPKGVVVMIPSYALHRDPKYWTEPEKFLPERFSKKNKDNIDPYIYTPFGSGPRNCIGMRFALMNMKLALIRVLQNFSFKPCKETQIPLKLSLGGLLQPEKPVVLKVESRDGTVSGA
# Assay: Cytochrome panel assay with activity outcomes
# Details: recombinant CYP, pro-luciferin dealkylation, luminescence, p450-cyp3a4; series mostly up to 57.1 µM; activity, negative = inhibition: at the top concentration
# % is set by controls: 0 for no effect and ±100 for the full control effect.
Structure (SMILES),"activity, negative = inhibition",AC50
O=C(CSc1ccc(Cl)cc1)Nc1ccc(N2CCN(C(=O)c3ccc(Cl)cc3)CC2)cc1,–,0.891 µM (active)
Cc1cc(C)c(S(=O)(=O)Nc2ccccc2C(F)(F)F)c(C)c1,–,2.51 µM (active)
COc1ncc2ncc(=O)n(CCC#N)c2n1,-14.1%,–
CCOC(=O)CNC(=O)c1cccnc1,4.45% [at 11.4 µM],–
CCCCCC(=O)Nc1cc2[nH]c(=O)cc(COC)c2cc1C,-15.2%,–
C=CC[C@@H]1C=C[C@H](O/N=C(\C)CCN2CCCCc3nc(C)c(C)cc32)[C@H](CO)O1,–,3.98 µM (active)
Cc1ccc(-c2ccc(CCC(=O)O)o2)cc1,-10.7%,–
O=[N+]([O-])c1ccc(C2CCCC/C2=N\OCc2cccc(F)c2)c([N+](=O)[O-])c1 (centres undefined),–,14.1 µM (active)
COc1ccccc1-c1cc(Nc2ccn[nH]2)ncn1,–,3.98 µM (active)
O=C(O)c1cc(-c2ccc(-c3ccccc3)cc2)nc2cc3ccccc3cc12,2.43% [at 11.4 µM],–
COc1ccc2[nH]cc(CCNc3ccnc(-c4ccccc4C)n3)c2c1,–,3.16 µM (active)
Cc1ccc(NC(=O)CCC(=O)NNC(=O)c2cccs2)c(C)c1,-1.38% [at 2.29 µM],–
N/C(=N\O)c1cn([C@@H]2O[C@@H](CO)[C@H](O)[C@@H]2O)c2ncnc(NO)c12,-7.27% [at 11.4 µM],–
CCOC(=O)N1CCN(c2nc(-c3ccco3)cc(C(F)(F)F)n2)CC1,-18%,–
Cc1sc(NC(=O)c2ccco2)c(C(c2cccnc2)N2CCN(C)CC2)c1C (centres undefined),-28.9% [at 2.29 µM],–
O=c1oc(-c2cccs2)nc2ccc(Br)cc12,-22.2%,–
COc1ccc(COC2OC[C@]3(C)[C@H]4C5=C(CN3C(=O)OC(C)(C)C)[C@H](C)C(CO)C(CO)C5CC[C@@H]24)cc1 (some centres undefined),–,7.94 µM (active)
CCNc1ncc2nc(-c3ccc(Cl)cc3)c(=O)n(Cc3cccc(OC)c3)c2n1,-5.08%,–
CCOC(=O)Cn1c(-c2ccccc2)nc2ccccc2c1=O,19.7%,–
Cc1cccc(/C(N)=N/OC(=O)CCCN2C(=O)c3ccccc3C2=O)c1,–,4.47 µM (active)
CCN(CC)S(=O)(=O)c1ccc2c(c1)nc(SCC(=O)N1CCOCC1)n2-c1ccccc1OC,–,3.98 µM (active)
COCCn1c(=O)c(-c2cc(F)cc(F)c2)nc2cnc(Oc3ccc(OC)cc3)nc21,–,3.16 µM (active)
C[N+](C)(C)CC[N+]1(C)Cc2c(Cl)c(Cl)c(Cl)c(Cl)c2C1,-12.8%,–
Cn1cccc1C(=O)N1CCC2(CCCN(c3ncccn3)C2)CC1,-4.9%,–
Cc1cnc(CNc2ncnc3ccc(-c4ccccc4CN(C)C)cc23)cn1,-33.4%,–
CC(C)CNCC(=O)N1c2ccccc2Sc2ccccc21,–,11.2 µM (active)
COC(=O)c1ccccc1NC(=O)c1cc2nc(C3CC3)cc(C(F)(F)F)n2n1,-9.05%,–
Cn1c(SCc2nc3ccccc3n2CCO)nc2ccccc21,–,8.91 µM (active)
CN(CCOc1ccc(C[C@H](Nc2ccccc2C(=O)c2ccccc2)C(=O)O)cc1)c1ccccn1,–,10 µM (active)
